Compounds without any hit were thinned out: in the full panel of roughly 83,000, 20% have a hit.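 Cells were grown in 96-well plates and exposed to the test compound at a single concentration for 48 hours; results are reported as percent growth, with values below 10 considered active.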 Unmarked numbers belong to inactive results. Activity calls are given as the source filed them.
Experiments:
Experiment in all cases: NCI-60 one-dose screen, 48 h (100 = growth as untreated, 0 = no growth, -100 = all killed)
SK-MEL-2 melanoma = conditions: 10 µM unless noted
SN12C renal = conditions: 10 µM unless noted
UO-31 renal = conditions: 10 µM unless noted
TK-10 renal = conditions: 10 µM unless noted
ACHN renal = conditions: 10 µM unless noted
CAKI-1 renal = conditions: 10 µM unless noted
CCRF-CEM leukemia = conditions: 10 µM
MOLT-4 leukemia = conditions: 10 µM unless noted
A498 renal = conditions: 10 µM unless noted

| Compound | growth (SK-MEL-2 melanoma) | growth (SN12C renal) | growth (UO-31 renal) | growth (TK-10 renal) | growth (ACHN renal) | growth (CAKI-1 renal) | growth (CCRF-CEM leukemia) | growth (MOLT-4 leukemia) | growth (A498 renal) |
| --- | --- | --- | --- | --- | --- | --- | --- | --- | --- |
| O=C1C=C(OCC=C(C(F)(F)F)C(F)(F)F)c2ccccc2C1=O | 12.4% | -15.1% (active) | 49.9% | 53.5% | 1.45% (active) | 4.75% (active) | -33.9% (active) | -36.9% (active) | – |
| O=C1/C(=C/c2ccc(Cl)cc2)CCC/C1=C\c1ccc(Cl)cc1 | 117% | 92% | 74.1% | 123% | 95% | – | 78.1% | 80.2% | 105% |
| CCCCCCCCCCCCCCCCCCOP(=O)(O)O | 124% | 94.1% | 86.8% | 107% | 100% | – | – | 111% | 110% |
| CNc1nc2ncn(C)c2c(=O)[nH]1 | 94.3% | 92% | 83.3% | 84.1% | 71.5% | 84.1% | – | 94.8% | 96.4% |
| COC(=O)c1ccc2[nH]c(O)c(C(=Nc3ccc(N(C)C(=O)CN4CCN(C)CC4)cc3)c3ccc([N+](=O)[O-])cc3)c2c1 | 43.2% | 27.4% | – | 72.2% | 54.3% | 19% | 21.2% | 8.41% (active) | 25.9% |
| CC(C)(C)c1cc(C[P+](c2ccc(Cl)cc2)(c2ccc(Cl)cc2)c2ccc(Cl)cc2)cc(C(C)(C)C)c1O | 76.2% | 91.6% | – | 105% | 98.7% | 84.2% | – | 35.7% | 98.5% |
| CC1(C)C(O)NC(Cl)=C(C#N)C1(C#N)C#N (stereo not drawn) | 97.6% | 127% | – | – | 127% | 177% | 78.8% | – | 103% |
| CCN(CC)CCCNc1c2ccc(Cl)cc2nc2ccc(OC)cc12 | -3.63% (active) | 10.7% | -69.2% (active) | – | 1.29% (active) | – | -10.1% (active) | – | -62.2% (active) |
| Nc1ccc(S(=O)(=O)c2ccc(NO)cc2)cc1 | 93.2% | 121% | 84.2% | – | 114% | 102% | 91.8% | 95.9% | 114% |
| OCCN1CCCN(CCCN2c3ccccc3Sc3ccc(C(F)(F)F)cc32)CC1 | 81.5% | 62.9% | 41.8% | – | 68% | 85.7% | – | 23.4% | 73.7% |
| O=C1C(=O)c2ccccc2C(O)=C1CCCc1ccc(Oc2ccccc2)cc1 | 72.5% | 77.8% | 43.5% | 90.7% | – | 43.3% | 32.1% | 50.3% | 66.1% |
| COc1cc(-c2nc(/C=C3/C(=O)Nc4ccccc43)c3ccccn23)cc(OC)c1OC | 43.7% | 79.3% | – | 120% | 58.6% | 58.2% | 72.7% | 62.8% | 111% |
| CCC(CCCN1C(=O)c2ccccc2C1=O)Nc1cc(OC)cc2c(C)ccnc12 (stereo not drawn) | 87% | 97.8% | 115% | 120% | – | 75.7% | 105% | 66.3% | – |
| COc1cc(OC)c(/C=C/c2ccc3ccccc3[n+]2C)c(OC)c1 | -4.21% (active) | 12.3% | 65.9% | – | 25.6% | – | – | -50.3% (active) | 7.12% (active) |
| CC(=O)Oc1cc2ccccc2cc1C(C)C | 85.7% | 111% | 88.7% | – | 97.4% | 106% | – | – | 81% |
| CC1CCCCC[N+]12CCCC2 (stereo not drawn) | 101% | 101% | – | 100% | 101% | – | – | 99.2% | 109% |
| COc1cc(C(=O)Nc2ccc(N(C)C)cc2)cc(OC)c1OC | 78.8% | 94.2% | 85.8% | – | 93.1% | 91.1% | – | 92% | 82.1% |
| OCCN1CCN(CC/C=C2/c3ccccc3Sc3ccc(C(F)(F)F)cc32)CC1 | 79.8% | 72.6% | – | – | 79% | 74.9% | – | 41.3% | – |

| Compound | growth (SK-MEL-2 melanoma) | growth (SN12C renal) | growth (UO-31 renal) | growth (TK-10 renal) | growth (ACHN renal) | growth (CAKI-1 renal) | growth (CCRF-CEM leukemia) | growth (MOLT-4 leukemia) | growth (A498 renal) |
| --- | --- | --- | --- | --- | --- | --- | --- | --- | --- |
| O=C(NC(=S)NNC(=S)NNc1ccccc1)c1ccccc1 | 24.2% | 25.7% | 54% | – | 70.7% | 55.9% | – | 39.3% | 78.9% |
| CCN(CC)CCOC(=O)c1cccnc1 | 91.1% | 96.2% | 86.2% | – | 99.3% | – | – | 94.2% | 62.5% |
| CCOc1ccc(Br)cc1/C=C(\C#N)c1ccc([N+](=O)[O-])cc1 | 88.6% | 85.3% | 81.5% | – | 68% | 77.7% | – | 82.7% | – |
| CCOC(=O)C(C)C(C)(O)c1ccccc1 (stereo not drawn) | 97.7% | 98.2% | 78.5% | – | 111% | 109% | – | – | 91.5% |
| O=C(OCC1CC2(Cl)C(Cl)=C(Cl)C1(Cl)C2(Cl)Cl)C1C(C(=O)OCC2CC3(Cl)C(Cl)=C(Cl)C2(Cl)C3(Cl)Cl)C2(Cl)C(Cl)=C(Cl)C1(Cl)C2(Cl)Cl (stereo not drawn) | 111% | 105% | 91.8% | – | 95.6% | – | – | 85% | 117% |
| CSc1nc(N)n2nccc2n1 | 115% | 96.8% | 65.4% | 99.8% | – | 70.6% | – | 98.9% | 109% |
| CCCCCCCCCC[N+](C)(C)N | 105% | 103% | – | 74.4% | 105% | 78.4% | – | 80.5% | 105% |
| CCCCCCCCCCCCOC(=N)N(C)C | 95.8% | 101% | 91% | – | 93.6% | 80.7% | – | 93.5% | 103% |
| Cn1c2ccccc2c2ccccc21 | 99.4% | 107% | – | 97.5% | 105% | 101% | – | 89.7% | 115% |
| C=CN(C)S(C)(=O)=O | -8.09% (active) | 42.5% | 18.2% | 53.2% | – | -7.94% (active) | 16.9% | 30.1% | 105% |
| CCn1cnc(C[C@H](NC(=O)[C@@H](NC(=O)Nc2cc(C(F)(F)F)cc(C(F)(F)F)c2)C(C)(C)C)C(=O)OC)c1 | -91% [100 µM] (active) | -96.2% [100 µM] (active) | -94.1% [100 µM] (active) | – | -95.8% [100 µM] (active) | -96% [100 µM] (active) | – | -49% [100 µM] (active) | -91.6% [100 µM] (active) |
| COC(=O)[C@H](Cc1cn(C)cn1)NC(=O)[C@H](CC(=O)OCc1ccccc1)NC(=O)Nc1cc(C(F)(F)F)cc(C(F)(F)F)c1 | -92.6% [100 µM] (active) | -91.1% [100 µM] (active) | -96.3% [100 µM] (active) | – | -98.6% [100 µM] (active) | -91.9% [100 µM] (active) | – | -62.8% [100 µM] (active) | -92.3% [100 µM] (active) |
| CCCCCCCCCCCCCCCCNC(=S)N/N=C/c1ccc(OC)cc1 | 107% | 93.5% | – | 110% | 104% | 92% | – | – | 113% |
| CC(=O)Nc1nc(C)c(C(=O)N/N=C/N2CCOCC2)s1 | 34.1% | 105% | 89% | – | 104% | 140% | 76.3% | 188% | – |
| Cc1ccc(C(=O)Nc2ccc(CN3CCN(C)CC3)c(C(F)(F)F)c2)cc1C#Cc1cnc(N)c2ccc(F)cc12 | -56.2% (active) | -90.8% (active) | -97.3% (active) | -84.5% (active) | -100% (active) | – | -58.7% (active) | -67.1% (active) | – |
| CCCCCCC(C(=O)OCC)(C(=O)OCC)C1CCCCCC1 | 114% | 101% | 90.6% | – | 101% | 89.9% | – | 104% | 96.7% |
| COc1ccc(CN2C(=O)/C(=C\C(=O)c3ccc(OCCN4CCCCC4)cc3)c3ccccc32)cc1 | 97.4% | 26.3% | 39.3% | 113% | 48.7% | – | 8.94% (active) | 3.78% (active) | – |
| CC(=O)NCCN | 115% | 104% | 98.4% | – | 97.2% | 84.7% | – | 102% | 97.9% |

Reference: PubChem BioAssay (NCI)
